# Measured values taken from PubChem BioAssay (EPA / NIEHS).
# Activity calls are given as the source filed them. How the source made its calls: active means hit-call score of the fitted dose curve at least 0.9, where 1 is the maximum; inactive means score below 0.9.
# Tests used:
# Conditions in all cases: mRNA level, 48 h; actives raise or lower the signal
# [1] = read-out: Interleukin 6 (IL6), IL6 (gene 3569); assay: LTEA_HepaRG_IL6: Life Technologies and Expression Analysis (LTEA) Assay for Interleukin 6 (IL6) using HepaRG (AID 2283509)
# Method in brief: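 Differentiated human HepaRG cells, plated 48 h then switched to serum-free induction medium, were exposed in duplicate for 48 h to eight half-log concentrations up to 100 uM in 0.5% DMSO. IL6 mRNA measured by qRT-PCR, normalized to ACTB/GAPDH/POLR2A.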
# [2] = read-out: Potassium channel subfamily K member 1 (KCNK1), KCNK1 (gene 3775); assay: LTEA_HepaRG_KCNK1: Life Technologies and Expression Analysis (LTEA) Assay for Potassium channel subfamily K member 1 (KCNK1) using HepaRG (AID 2283511)
# Method in brief: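 Differentiated human HepaRG cells in serum-free induction medium were exposed in duplicate for 48 h to 8 half-log concentrations up to 100 uM in 0.5% DMSO. KCNK1 mRNA was measured by TaqMan qRT-PCR, normalized to ACTB, GAPDH and POLR2A, and fitted bidirectionally versus DMSO.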
# [3] = read-out: Keratin 19 (KRT19), KRT19 (gene 3880); assay: LTEA_HepaRG_KRT19: Life Technologies and Expression Analysis (LTEA) Assay for Keratin 19 (KRT19) using HepaRG (AID 2283512)
# Method in brief: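 Readout is qRT-PCR of KRT19 mRNA, normalized to ACTB, GAPDH and POLR2A, from HepaRG cells treated 48 h with eight-point half-log dilutions topping at 100 uM. Activity in either direction is scored relative to 0.5% DMSO vehicle.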
# [4] = read-out: JUN Transcription Factor, JUN (gene 3725); assay: LTEA_HepaRG_JUN: Life Technologies and Expression Analysis (LTEA) Assay for JUN Transcription Factor using HepaRG (AID 2283513)
# Method in brief: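 Differentiated HepaRG cells were exposed to chemicals for 48 h in serum-free induction medium, 8 concentrations from 100 uM in half-log steps, 0.5% DMSO vehicle, in duplicate. JUN mRNA was quantified by TaqMan qRT-PCR, normalized to ACTB, GAPDH, POLR2A.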
# [5] = read-out: Lipase C (LIPC), LIPC (gene 3990); assay: LTEA_HepaRG_LIPC: Life Technologies and Expression Analysis (LTEA) Assay for Lipase C (LIPC) using HepaRG (AID 2283514)
# Method in brief: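 Differentiated human HepaRG cells in serum-free induction medium were exposed in duplicate for 48 h to eight concentrations (top 100 uM, half-log steps, 0.5% DMSO). LIPC mRNA was quantified by TaqMan qRT-PCR, normalized to ACTB, GAPDH and POLR2A, with bidirectional fitting versus DMSO.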
# [6] = read-out: Lipoprotein lipase (LPL), LPL (gene 4023); assay: LTEA_HepaRG_LPL: Life Technologies and Expression Analysis (LTEA) Assay for Lipoprotein lipase (LPL) using HepaRG (AID 2283515)
# Method in brief: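 Differentiated human HepaRG cells in serum-free induction medium were exposed in duplicate for 48 h to eight half-log concentrations (top 100 uM) in 0.5% DMSO. LPL mRNA was quantified by TaqMan qRT-PCR, normalized to ACTB, GAPDH and POLR2A.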
# [7] = read-out: MicroRNA 122 (MIR122), gene 406906; assay: LTEA_HepaRG_MIR122: Life Technologies and Expression Analysis (LTEA) Assay for MicroRNA 122 (MIR122) using HepaRG (AID 2283516); further: the transcript read is the microRNA miR-122
# Method in brief: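 Differentiated human HepaRG cells were exposed 48 h in serum-free induction medium to eight half-log concentrations (top 100 uM, 0.5% DMSO). Transcript level was measured by TaqMan qRT-PCR, normalized to ACTB, GAPDH and POLR2A, and fitted bidirectionally versus DMSO.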
# [8] = read-out: matrix metalloproteinase-10 (MMP10), MMP10 (gene 4319); assay: LTEA_HepaRG_MMP10: Life Technologies and Expression Analysis (LTEA) Assay for matrix metalloproteinase-10 (MMP10) using HepaRG (AID 2283517)
# Method in brief: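 HepaRG, collagen I, ~100,000 cells/well; serum-free induction medium; 48 h exposure, duplicate, 8-pt half-log to 100 uM, 0.5% DMSO. Readout: TaqMan qRT-PCR, normalized to ACTB/GAPDH/POLR2A; bidirectional fit vs DMSO.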
# [9] = read-out: MYC, MYC (gene 4609); assay: LTEA_HepaRG_MYC: Life Technologies and Expression Analysis (LTEA) Assay for MYC using HepaRG (AID 2283518)
# Method in brief: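 Expression changes were scored by TaqMan qRT-PCR with ACTB, GAPDH and POLR2A normalization. Cultures in serum-free induction medium received duplicate 8-point concentration series, highest 100 uM, for 48 h; DMSO (0.5%) served as baseline.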
# [10] = read-out: matrix metalloproteinase-3 (MMP3), MMP3 (gene 4314); assay: LTEA_HepaRG_MMP3: Life Technologies and Expression Analysis (LTEA) Assay for matrix metalloproteinase-3 (MMP3) using HepaRG (AID 2283519)
# Method in brief: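 Differentiated human HepaRG cells, plated 48 h on collagen I, were exposed in duplicate for 48 h in serum-free induction medium to eight half-log concentrations up to 100 uM in 0.5% DMSO. MMP3 mRNA was quantified by TaqMan qRT-PCR, normalised to ACTB, GAPDH and POLR2A.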
# [11] = read-out: Paternally Expressed 10 (PEG10), PEG10 (gene 23089); assay: LTEA_HepaRG_PEG10: Life Technologies and Expression Analysis (LTEA) Assay for Paternally Expressed 10 (PEG10) using HepaRG (AID 2283520)
# Method in brief: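 Differentiated HepaRG cells, plated 48 h then switched to serum-free induction medium, were exposed in duplicate for 48 h to eight half-log concentrations topping at 100 uM in 0.5% DMSO. PEG10 mRNA was quantified by TaqMan qRT-PCR, normalised to ACTB, GAPDH and POLR2A.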
# [12] = read-out: Protein phosphatase 2A (PPP2R4), PTPA (gene 5524); assay: LTEA_HepaRG_PPP2R4: Life Technologies and Expression Analysis (LTEA) Assay for Protein phosphatase 2A (PPP2R4) using HepaRG (AID 2283522)
# Method in brief: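 Differentiated HepaRG cells in serum-free induction medium were exposed in duplicate for 48 h to eight concentrations, top 100 uM with half-log dilutions, in 0.5% DMSO. PPP2R4 mRNA was quantified by TaqMan qRT-PCR, normalized to ACTB, GAPDH and POLR2A.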
# [13] = read-out: Phosphatase and tensin (PTEN), PTEN (gene 5728); assay: LTEA_HepaRG_PTEN: Life Technologies and Expression Analysis (LTEA) Assay for Phosphatase and tensin (PTEN) using HepaRG (AID 2283523)
# Method in brief: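 Differentiated human HepaRG cells, plated 48 h then switched to serum-free induction medium, were exposed in duplicate for 48 h to eight half-log concentrations up to 100 uM in 0.5% DMSO. PTEN mRNA measured by TaqMan qRT-PCR, normalized to ACTB/GAPDH/POLR2A, bidirectional fit versus DMSO.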
# [14] = read-out: solute carrier (SLC22A1), SLC22A1 (gene 6580); assay: LTEA_HepaRG_SLC22A1: Life Technologies and Expression Analysis (LTEA) Assay for solute carrier (SLC22A1) using HepaRG (AID 2283524)
# Method in brief: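 Human HepaRG cells were plated 48 h, switched to serum-free induction medium, then exposed in duplicate for 48 h to 8-point half-log series from 100 uM in 0.5% DMSO. SLC22A1 mRNA measured by qRT-PCR, normalized to ACTB/GAPDH/POLR2A, fitted bidirectionally versus DMSO.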
# [15] = read-out: Pyruvate Dehydrogenase Kinase 4 (PDK4), PDK4 (gene 5166); assay: LTEA_HepaRG_PDK4: Life Technologies and Expression Analysis (LTEA) Assay for Pyruvate Dehydrogenase Kinase 4 (PDK4) using HepaRG (AID 2283525)
# Method in brief: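 Differentiated human HepaRG cells, pre-cultured 48 h, were exposed in duplicate for 48 h in serum-free induction medium to eight half-log concentrations up to 100 uM in 0.5% DMSO. PDK4 mRNA was quantified by qRT-PCR, normalized to ACTB, GAPDH and POLR2A, bidirectional fitting versus DMSO.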
# [16] = read-out: NAD(P)H dehydrogenase [quinone] 1 (NQO1), NQO1 (gene 1728); assay: LTEA_HepaRG_NQO1: Life Technologies and Expression Analysis (LTEA) Assay for NAD(P)H dehydrogenase [quinone] 1 (NQO1) using HepaRG (AID 2283526)
# Method in brief: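 Differentiated HepaRG cells, plated 48 h and then switched to serum-free induction medium, were exposed in duplicate for 48 h to 8-point half-log concentrations up to 100 uM in 0.5% DMSO. mRNA measured by qRT-PCR, normalized to ACTB, GAPDH, POLR2A; bidirectional fit versus DMSO.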
# [17] = read-out: Nuclear factor erythroid 2-related factor 2 (Homo sapiens) (UniProt Q16236); assay: LTEA_HepaRG_NFE2L2: Life Technologies and Expression Analysis (LTEA) Assay for Nuclear factor erythroid 2-related factor 2 (NFE2L2) Transcription Factor using HepaRG (AID 2283527);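 further: TaqMan qRT-PCR transcript level normalised to ACTB GAPDH and POLR2A housekeeping genes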
# Method in brief: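 Differentiated human HepaRG cells in serum-free induction medium were exposed for 48 h to eight concentrations (top 100 uM, half-log dilutions, 0.5% DMSO), in duplicate. NFE2L2 mRNA was quantified by TaqMan qRT-PCR, normalized to ACTB, GAPDH and POLR2A, with bidirectional fitting versus DMSO.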
# [18] = read-out: Nuclear factor NF-kappa-B p105 subunit (Homo sapiens) (UniProt P19838); assay: LTEA_HepaRG_NFKB1: Life Technologies and Expression Analysis (LTEA) Assay for Nuclear Factor Kappa B Subunit 1 (NFKB1) using HepaRG (AID 2283521);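 on outcome: TaqMan qRT-PCR transcript normalised to ACTB GAPDH and POLR2A housekeeping genes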
# Method in brief: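 Differentiated human HepaRG cells were exposed for 48 h in serum-free induction medium to eight concentrations (top 100 uM, half-log steps, 0.5% DMSO), in duplicate. NFKB1 mRNA was measured by TaqMan qRT-PCR, normalized to ACTB/GAPDH/POLR2A, and fitted bidirectionally against DMSO.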
# [19] = read-out: Interleukin 6 Receptor (IL6R), IL6R (gene 3570); assay: LTEA_HepaRG_IL6R: Life Technologies and Expression Analysis (LTEA) Assay for Interleukin 6 Receptor (IL6R) using HepaRG (AID 2283510)
# Method in brief: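 Differentiated human HepaRG cells, plated 48 h then switched to serum-free induction medium, were dosed in duplicate for 48 h at eight half-log concentrations up to 100 uM in 0.5% DMSO. IL6R mRNA quantified by qRT-PCR, normalized to ACTB/GAPDH/POLR2A; bidirectional fit versus DMSO.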
# Sequence of Nuclear factor erythroid 2-related factor 2 (Homo sapiens) (Q16236 whole entry, looked up): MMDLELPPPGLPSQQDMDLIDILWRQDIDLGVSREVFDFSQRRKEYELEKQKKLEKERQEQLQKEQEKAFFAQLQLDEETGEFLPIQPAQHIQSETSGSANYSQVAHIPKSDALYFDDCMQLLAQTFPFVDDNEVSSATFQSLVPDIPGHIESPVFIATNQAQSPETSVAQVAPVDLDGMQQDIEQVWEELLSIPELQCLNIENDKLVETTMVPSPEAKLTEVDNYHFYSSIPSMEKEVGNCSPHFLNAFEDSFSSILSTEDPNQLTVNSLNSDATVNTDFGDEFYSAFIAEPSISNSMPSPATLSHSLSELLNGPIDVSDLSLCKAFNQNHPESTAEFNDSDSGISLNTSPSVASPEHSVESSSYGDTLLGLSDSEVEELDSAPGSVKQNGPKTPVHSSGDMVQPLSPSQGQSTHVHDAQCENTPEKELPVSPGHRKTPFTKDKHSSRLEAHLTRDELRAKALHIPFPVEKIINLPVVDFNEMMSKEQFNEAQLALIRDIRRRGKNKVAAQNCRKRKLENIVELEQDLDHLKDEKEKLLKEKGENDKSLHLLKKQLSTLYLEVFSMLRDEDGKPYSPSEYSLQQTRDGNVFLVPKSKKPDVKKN
# Sequence of Nuclear factor NF-kappa-B p105 subunit (Homo sapiens) (P19838 whole entry, looked up): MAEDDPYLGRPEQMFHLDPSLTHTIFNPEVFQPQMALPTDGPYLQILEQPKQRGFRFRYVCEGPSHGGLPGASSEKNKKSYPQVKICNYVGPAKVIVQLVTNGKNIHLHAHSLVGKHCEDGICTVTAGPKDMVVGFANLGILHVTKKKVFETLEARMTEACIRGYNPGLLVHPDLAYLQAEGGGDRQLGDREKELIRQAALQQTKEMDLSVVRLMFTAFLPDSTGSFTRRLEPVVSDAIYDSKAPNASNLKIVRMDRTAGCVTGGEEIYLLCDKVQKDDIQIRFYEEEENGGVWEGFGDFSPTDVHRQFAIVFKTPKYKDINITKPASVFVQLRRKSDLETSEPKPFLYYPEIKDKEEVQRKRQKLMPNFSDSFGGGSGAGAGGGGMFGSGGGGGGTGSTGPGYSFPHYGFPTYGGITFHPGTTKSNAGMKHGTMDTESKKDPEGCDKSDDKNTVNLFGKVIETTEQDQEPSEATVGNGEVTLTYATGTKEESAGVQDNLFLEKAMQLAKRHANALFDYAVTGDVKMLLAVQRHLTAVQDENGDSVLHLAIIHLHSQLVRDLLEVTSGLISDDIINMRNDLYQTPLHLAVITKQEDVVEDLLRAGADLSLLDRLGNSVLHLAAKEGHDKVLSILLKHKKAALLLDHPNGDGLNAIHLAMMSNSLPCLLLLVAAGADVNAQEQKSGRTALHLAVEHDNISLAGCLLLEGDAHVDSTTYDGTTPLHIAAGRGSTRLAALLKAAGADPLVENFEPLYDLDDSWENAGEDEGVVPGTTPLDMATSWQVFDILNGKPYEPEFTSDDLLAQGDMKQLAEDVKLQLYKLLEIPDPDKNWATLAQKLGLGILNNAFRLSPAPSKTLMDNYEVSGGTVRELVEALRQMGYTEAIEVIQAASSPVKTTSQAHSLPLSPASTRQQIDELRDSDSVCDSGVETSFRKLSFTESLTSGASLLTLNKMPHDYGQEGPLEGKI
compound,measurement,setting,value
CCOc1ccc2c(c1)C(C)=CC(C)(C)N2,outcome,[1],inactive
same,outcome,[2],inactive
same,outcome,[3],inactive
same,outcome,[4],inactive
same,outcome,[5],inactive
same,AC50,[6],50 µM (active)
same,outcome,[7],inactive
same,outcome,[8],inactive
same,outcome,[9],inactive
same,outcome,[10],inactive
same,AC50,[11],31.8 µM (active)
same,AC50,[12],50 µM (active)
same,outcome,[13],inactive
same,outcome,[14],inactive
same,outcome,[15],inactive
same,outcome,[16],inactive
same,outcome,[17],inactive
CNCc1cc(F)ccc1Oc1ccc(Cl)c(Cl)c1,AC50,[1],95.4 µM (active)
same,outcome,[3],inactive
same,AC50,[4],80.5 µM (active)
same,outcome,[5],inactive
same,outcome,[6],inactive
same,AC50,[7],81.8 µM (active)
same,AC50,[8],91.2 µM (active)
same,AC50,[9],78.9 µM (active)
same,AC50,[10],50 µM (active)
same,AC50,[11],0.689 µM (active)
same,AC50,[18],86.3 µM (active)
same,AC50,[12],50 µM (active)
same,outcome,[13],inactive
same,AC50,[14],86.5 µM (active)
same,outcome,[15],inactive
same,outcome,[16],inactive
same,outcome,[17],inactive
COc1cc(C=O)ccc1O,outcome,[1],inactive
same,outcome,[19],inactive
same,outcome,[2],inactive
same,outcome,[3],inactive
same,outcome,[4],inactive
same,outcome,[5],inactive
same,outcome,[6],inactive
same,outcome,[7],inactive
same,outcome,[8],inactive
same,outcome,[9],inactive
same,outcome,[10],inactive
same,outcome,[11],inactive
same,outcome,[18],inactive
same,outcome,[12],inactive
same,outcome,[13],inactive
same,outcome,[14],inactive
same,outcome,[15],inactive
same,outcome,[16],inactive
same,outcome,[17],inactive
CC(=O)OCCOCCOCCOC(C)=O,outcome,[1],inactive
same,outcome,[19],inactive
same,outcome,[2],inactive
same,outcome,[3],inactive
same,outcome,[4],inactive
same,outcome,[5],inactive
same,outcome,[6],inactive
same,outcome,[7],inactive
same,outcome,[8],inactive
same,outcome,[9],inactive
same,outcome,[10],inactive
same,outcome,[11],inactive
same,outcome,[12],inactive
same,outcome,[13],inactive
same,outcome,[14],inactive
same,outcome,[15],inactive
same,outcome,[16],inactive
same,outcome,[17],inactive
